Several values for one entry are separate records, joined by “and”; a condition that tells them apart may be missing. Equal values may be shown once. Hit rate of the full screen: of about 5,500 compounds, about 2,000 (36%) were called active. Another 18% or so got no clear call; they are omitted. No stated cut-off is given here; in the data, active means normalized growth mostly below about 0.91 (no sharp cut-off); inconclusive means no clear call, values can overlap the other calls; inactive means mostly above about 0.92. The list shows a part of the results.
Experiment: chemical genetic growth profiling, strain panel (AID 1159580);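 further: tested at 20 µM; growth read once vehicle control cultures reached saturation at 30 °C; 1 = growth at the plate median or of vehicle wells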
Details: S. cerevisiae deletion strains, growth OD

Measured: normalized growth

COc1cc(C/C=C/c2ccccc2)c(OC)cc1O
inactive: locus YAL013W, strain DEP1, stronger effect = lower value 0.989 | locus YAL026C, strain drs2, stronger effect = lower value 0.936 | locus YAL030W, strain snc1, stronger effect = lower value 0.956 | locus YBL061C, strain skt5, stronger effect = lower value 0.964 | locus YBR009C, strain hhf1, stronger effect = lower value 0.969 | locus YBR021W, strain FUR4, stronger effect = lower value 1.04 | locus YBR023C, strain chs3, stronger effect = lower value 0.95 | locus YBR171W, strain sec66, stronger effect = lower value 0.962 | locus YBR229C, strain ROT2, stronger effect = lower value 0.979 | locus YBR231C, strain swc5, stronger effect = lower value 0.942 | locus YBR279W, strain paf1, stronger effect = lower value 0.95 | locus YCL011C, strain gbp2, stronger effect = lower value 0.936 | locus YCL016C, strain dcc1, stronger effect = lower value 0.944 | locus YCL029C, strain bik1, stronger effect = lower value 0.962 | locus YCL061C, strain MRC1, stronger effect = lower value 0.967 | locus YCL069W, strain vba3, stronger effect = lower value 0.98 | locus YCR088W, strain abp1, stronger effect = lower value 0.958 | locus YDL005C, strain med2, stronger effect = lower value 0.948 | locus YDL035C, strain GPR1, stronger effect = lower value 1.04 | locus YDL040C, strain nat1, stronger effect = lower value 0.973 | locus YDL074C, strain BRE1, stronger effect = lower value 1.01 | locus YDL101C, strain DUN1, stronger effect = lower value 0.951 | locus YDL185W, strain tfp1, stronger effect = lower value 0.932 | locus YDL192W, strain arf1, stronger effect = lower value 0.982 | locus YDR001C, strain nth1, stronger effect = lower value 0.966 | locus YDR069C, strain doa4, stronger effect = lower value 0.943 | locus YDR101C, strain arx1, stronger effect = lower value 1.03 | locus YDR137W, strain rgp1, stronger effect = lower value 0.939 | locus YDR159W, strain sac3, stronger effect = lower value 1 | locus YDR162C, strain NBP2, stronger effect = lower value 0.993 | locus YDR195W, strain ref2 1 | locus YDR297W, strain sur2, stronger effect = lower value 0.955 | locus YDR318W, strain mcm21, stronger effect = lower value 0.989 | locus YDR334W, strain swr1, stronger effect = lower value 0.941 | locus YDR335W, strain msn5, stronger effect = lower value 0.95 | locus YDR388W, stronger effect = lower value 0.947 | locus YDR502C, strain sam2, stronger effect = lower value 0.964 | locus YEL003W, strain gim4, stronger effect = lower value 0.959 | locus YEL037C, strain rad23, stronger effect = lower value 0.958 | locus YEL061C, strain CIN8 (second series), stronger effect = lower value 0.96 | locus YEL061C, strain CIN8, stronger effect = lower value 0.968 | locus YER015W, strain faa2, stronger effect = lower value 0.935 | locus YER016W, strain bim1, stronger effect = lower value 0.961 | locus YER110C, stronger effect = lower value 0.924 | locus YER111C, strain swi4, stronger effect = lower value 0.978 | locus YER155C, strain BEM2 (second series), stronger effect = lower value 0.915 | locus YER155C, strain BEM2, stronger effect = lower value 0.96 | locus YER167W, strain BCK2, stronger effect = lower value 0.968 | locus YFR010W, strain ubp6, stronger effect = lower value 0.944 | locus YGL078C, strain dbp3, stronger effect = lower value 0.994 | locus YGL086W, strain mad1, stronger effect = lower value 0.986 | locus YGL167C, strain pmr1, stronger effect = lower value 0.943 | locus YGL173C, strain kem1, stronger effect = lower value 0.977 | locus YGL227W, strain vid30, stronger effect = lower value 0.973 | locus YGL240W, strain doc1, stronger effect = lower value 0.939 | locus YGL248W, strain PDE1, stronger effect = lower value 0.967 | locus YGL253W, strain hxk2, stronger effect = lower value 0.971 | locus YGR078C, strain PAC10, stronger effect = lower value 0.964 | locus YGR135W, strain pre9, stronger effect = lower value 0.95 | locus YGR229C, strain SMI1, stronger effect = lower value 1.01 | locus YGR252W, strain gcn5, stronger effect = lower value 1.1 | locus YHR013C, strain ard1, stronger effect = lower value 0.926 | locus YHR027C, strain rpn1, stronger effect = lower value 0.945 | locus YHR030C, strain SLT2, stronger effect = lower value 0.963 and 1.06 | locus YHR079C, strain IRE1 (second series), stronger effect = lower value 0.968 | locus YHR079C, strain IRE1, stronger effect = lower value 1.04 | locus YHR094C, strain hxt1, stronger effect = lower value 0.961 | locus YHR129C, strain ARP1, stronger effect = lower value 0.966 | locus YHR142W, strain chs7, stronger effect = lower value 0.919 | locus YHR200W, strain rpn10, stronger effect = lower value 0.983 | locus YIL066C, strain RNR3, stronger effect = lower value 0.971 | locus YIL073C, strain SPO22, stronger effect = lower value 0.938 | locus YIL125W, strain kgd1, stronger effect = lower value 0.979 | locus YIR030C, strain dcg1, stronger effect = lower value 0.956 | locus YJL092W, strain hpr5, stronger effect = lower value 0.957 | locus YJL095W, strain BCK1 (second series), stronger effect = lower value 0.95 | locus YJL095W, strain BCK1, stronger effect = lower value 0.935 and 1.06 | locus YJL115W, strain asf1, stronger effect = lower value 0.939 | locus YJL129C, strain trk1, stronger effect = lower value 0.949 | locus YJL134W, strain LCB3, stronger effect = lower value 0.964 | locus YJL154C, strain vps35, stronger effect = lower value 0.959 | locus YJL164C, strain tpk1, stronger effect = lower value 0.929 | locus YJL166W, strain qcr8, stronger effect = lower value 0.955 | locus YJL168C, strain set2, stronger effect = lower value 0.965 | locus YJL187C, strain SWE1 (second series), stronger effect = lower value 0.967 | locus YJL187C, strain SWE1, stronger effect = lower value 0.954 | locus YJR043C, strain POL32, stronger effect = lower value 1.08
active: locus YAL021C, strain ccr4, stronger effect = lower value 0.901 | locus YDR392W, strain spt3, stronger effect = lower value 0.721
